PfM18AAP inh-1 – blocks P. falciparum M18 aspartyl aminopeptidase | recombinant PfM18AAP, H-Glu-NHMec fluorogenic cleavage | inhibition, % at 7.35 µM | 290,000 tested, 1.2% active;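 active means inhibition above the campaign mean inhibition over all tested compounds plus 3 SD, cut at about 28% in these data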
Platelet DG rel – platelet dense granule release activity | 300,000 tested, 0.22% active | AID 1663 | human platelet-rich plasma, SFLLRN dense granule ATP release, luminescence | inhibition, %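 (compounds screened at 7.5 µM in platelet-rich plasma)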;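 active means mean replicate score, as percent of positive control, at or above 50; inconclusive means mean below 50 but at least one replicate at or above 50; inactive means mean and every replicate below 50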
ABHD5 PLIN5 PPI – blocks binding of human ABHD5 to perilipin-5. Q00G26+Q8WTS1. Split G. princeps luciferase complementation, luminescence, 4 h. inhibition, % at 4 µM. 360,000 tested, 0.78% active;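 active means inhibition above the mean inhibition across every tested compound plus 3 SD, cut at about 22% in these data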
Target sequence (Q00G26 whole entry, looked up): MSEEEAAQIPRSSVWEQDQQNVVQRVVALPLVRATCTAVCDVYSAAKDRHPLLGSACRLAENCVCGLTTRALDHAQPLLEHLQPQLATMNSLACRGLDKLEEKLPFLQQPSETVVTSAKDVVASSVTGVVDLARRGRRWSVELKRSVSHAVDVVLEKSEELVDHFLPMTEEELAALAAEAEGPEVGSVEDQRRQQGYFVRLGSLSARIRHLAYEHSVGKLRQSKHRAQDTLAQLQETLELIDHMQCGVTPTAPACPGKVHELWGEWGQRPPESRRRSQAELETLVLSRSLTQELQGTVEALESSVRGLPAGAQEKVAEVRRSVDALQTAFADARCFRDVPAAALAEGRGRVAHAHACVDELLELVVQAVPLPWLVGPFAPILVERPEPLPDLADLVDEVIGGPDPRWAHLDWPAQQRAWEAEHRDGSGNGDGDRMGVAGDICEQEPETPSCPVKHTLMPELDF
Target sequence (Q8WTS1 whole entry, looked up): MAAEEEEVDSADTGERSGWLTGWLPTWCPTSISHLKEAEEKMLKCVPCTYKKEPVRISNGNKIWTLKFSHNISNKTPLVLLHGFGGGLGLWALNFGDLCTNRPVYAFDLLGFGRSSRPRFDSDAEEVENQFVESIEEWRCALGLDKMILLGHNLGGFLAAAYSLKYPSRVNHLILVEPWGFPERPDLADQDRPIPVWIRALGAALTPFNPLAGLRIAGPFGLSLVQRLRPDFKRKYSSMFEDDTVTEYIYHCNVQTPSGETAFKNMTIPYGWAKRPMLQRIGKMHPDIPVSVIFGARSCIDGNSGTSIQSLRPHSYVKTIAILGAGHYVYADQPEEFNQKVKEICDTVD
Rce1 inh – blocks yeast Ras-converting enzyme; Q03530; yeast membranes, quenched prenylated peptide cleavage fluorescence; calls only; 290,000 tested, 0.27% active; AID 2563;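 active means fall in fluorescence gain of 50% or more versus controls, with final raw signal at or below 3038400; inconclusive means same 50% fall but final raw signal above 3038400; inactive means fall in fluorescence gain under 50%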
Exocytosis inh – lytic granule exocytosis inhibition. TALL-104 LAMP-1 surface exposure, flow cytometry; cells stimulated with thapsigargin and PMA. inhibition, % at 10 µM. 360,000 tested, 0.66% active. AID 651702;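 active means inhibition above about 55%, limit read from the data; inconclusive means no clear call, values can overlap the other calls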
PfM18AAP inh-2 – confirmation of Plasmodium falciparum M18 aspartyl aminopeptidase inhibitors. shares compounds with PfM18AAP inh-1. recombinant PfM18AAP, H-Glu-NHMec fluorogenic cleavage. inhibition, % at 7.35 µM. 2,400 tested, 28% active. AID 2170;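 active means mean inhibition over replicate wells above the hit cutoff set for the earlier primary screen, cut at about 29% in these data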
CTSL1 counter – counter-screen for PFM18AAP inhibitors: confirmation of human cathepsin L inhibitors; shares compounds with PfM18AAP inh-1; purified cathepsin L1, Z-Leu-Arg-MCA fluorescence; inhibition, % at 5.96 µM; 2,400 tested, under 10 active; AID 2178;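 active means average inhibition across replicates above the hit cutoff set in the earlier primary screen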
Of the large screens only hits and unclear results are named; the others gave an inactive call (follow-up assays come after a bar, where shown). Most compounds without a hit are left out; they make up all but 2.6% or so of the library.

FC(F)Oc1ccc(NC(=S)Nn2cnnc2)cc1	PfM18AAP inh-1 80 | PfM18AAP inh-2 66 | CTSL1 counter inactive
N#C/C(Cn1c[n+](NC(=O)Nc2ccccc2)cn1)=N/O	PfM18AAP inh-1 47.1 | PfM18AAP inh-2 inactive | CTSL1 counter inactive
COc1cc2cc(-c3ccc(OC)c(OC)c3C)nc(N)c2cc1OC	none (no result: PfM18AAP inh-1)
CCc1nnc(N/N=C/c2ccccc2Cl)n1N	PfM18AAP inh-1 39 | PfM18AAP inh-2 inactive | CTSL1 counter inactive
O=C(Cc1csc(N2CCOCC2)n1)N/N=C/c1ccc(O)c(O)c1O	PfM18AAP inh-1 47.0 | PfM18AAP inh-2 inactive | CTSL1 counter inactive
CN1CCN(C(=S)C(=O)Nc2ccc(Br)cc2)CC1	PfM18AAP inh-1 55.1 (no result: Rce1 inh) | PfM18AAP inh-2 inactive | CTSL1 counter inactive
Cn1c(Cn2c(=O)sc3ccccc32)nnc1SCc1ccccn1	none
Cc1cc(C)cc(Nc2ccc(C(=O)O)cc2N)c1	PfM18AAP inh-1 41, Rce1 inh active | PfM18AAP inh-2 inactive | CTSL1 counter inactive
O=C(O)CCOc1ccc2c(c1)OCCO2	PfM18AAP inh-1 63.3 | PfM18AAP inh-2 inactive | CTSL1 counter inactive
C[n+]1cn(Cc2cc(Cl)ccc2OC(F)F)c2ccccc21	none
Cc1ccc(CNc2ccc3c(c2)ncn3C)cc1	none
Nn1cnnc1N/N=C/c1ccccc1C(F)(F)F	PfM18AAP inh-1 48 | PfM18AAP inh-2 inactive | CTSL1 counter inactive
O=[N+]([O-])c1cc([N+](=O)[O-])c2nonc2c1Nc1ccccc1O	PfM18AAP inh-1 38.1 | PfM18AAP inh-2 inactive | CTSL1 counter inactive
Cc1ccc(/C=N/Nc2nncn2N)cc1	PfM18AAP inh-1 40 | PfM18AAP inh-2 inactive | CTSL1 counter inactive
C/C(=N\Nc1ccc2nncn2n1)c1cccs1	PfM18AAP inh-1 40 | PfM18AAP inh-2 inactive | CTSL1 counter inactive
O=c1c2cn[nH]c2[nH]c(=S)n1-c1cccc2ccccc12	PfM18AAP inh-1 51 | PfM18AAP inh-2 inactive | CTSL1 counter inactive
COC(=O)/C=C/c1ccc(OC(=O)OC)c(OC(=O)OC)c1	PfM18AAP inh-1 74.5 | PfM18AAP inh-2 34.2 | CTSL1 counter inactive
COc1ccc(N/N=C(\C#N)C(=N)N2CCCCC2)cc1	none
C/C(=N/NC(=O)CNC(=O)C1COc2ccccc2O1)c1ccc2c(c1)OCCO2 (stereo not given)	none
CCCC/C=C1\CCc2c([nH]c3ccccc23)C1=O	none
Cc1cccnc1NC(=S)NCc1ccco1	PfM18AAP inh-1 32 | PfM18AAP inh-2 inactive | CTSL1 counter inactive
S=c1[nH]nc(-c2cccnc2)n1Cc1ccccc1	none
Cc1ccc(-c2nc(Nc3cccc(O)c3)c3ccccc3n2)cc1	none
COC(=O)COc1c(Cl)cc(C(c2c(C)[nH][nH]c2=O)c2c(C)[nH][nH]c2=O)cc1OC	PfM18AAP inh-1 34 | PfM18AAP inh-2 inactive | CTSL1 counter inactive
COc1cccc(N2CC34C=CC(O3)C(C(=O)O)C4C2=O)c1 (stereo not given)	none
NC(=O)C1CCN(C(=S)c2ccc(-c3ccc(Br)cc3)o2)CC1	PfM18AAP inh-1 49 | PfM18AAP inh-2 inactive | CTSL1 counter inactive
COc1ccc(-c2cc(C)no2)cc1S(=O)(=O)Nc1ccccc1	none
O=[N+]([O-])c1ccc(NN=Cc2ccccc2O)nc1	none (no result: PfM18AAP inh-1, Platelet DG rel, Rce1 inh)
Cc1ccc(-c2ccc(/C=N/c3ncn[nH]3)o2)cc1Cl	PfM18AAP inh-1 36.5 | PfM18AAP inh-2 42.6 | CTSL1 counter inactive
N#Cc1c(Nc2ccccc2C(F)(F)F)s[nH]c1=O	PfM18AAP inh-1 36 | PfM18AAP inh-2 inactive | CTSL1 counter inactive
CCCCCC(O)(CCCCC)C(=O)NNc1ccccc1	none
C=CCn1c(-c2cc(OC)cc(OC)c2)n[nH]c1=S	none
O=C(O)[C@@H]1[C@H]2C[C@H]3c4[nH]c5ccccc5c4CCN3C[C@@H]2CC[C@@H]1O	none (no result: PfM18AAP inh-1, Platelet DG rel, Rce1 inh)
CCC/C=N/Nc1nnc(Cc2ccc(OC)c(OC)c2)c(=O)[nH]1	PfM18AAP inh-1 32 | PfM18AAP inh-2 inactive | CTSL1 counter inactive
Cc1cc(-c2nn(-c3ccccc3F)cc2CN2CCCC(CO)C2)c(C)s1 (stereo not given)	none
Cn1cc(P(=S)(N2CCOCC2)N2CCOCC2)cc1P(=O)(N1CCOCC1)N1CCOCC1	none
Cc1ccc(NC(=O)NC2CCCN2S(=O)(=O)c2ccc(Cl)cc2)cc1 (stereo not given)	none
CCC(=O)n1nc(NCc2ccc(OC)c(OC)c2)nc1NCc1ccc(OC)c(OC)c1	PfM18AAP inh-1 38 | PfM18AAP inh-2 inactive | CTSL1 counter inactive
CC(C)CCNC(=O)c1cc2c(=O)n3ccccc3nc2s1	none
Cc1cc2nc3ccc(=[N+](C)C)cc-3sc2cc1N	PfM18AAP inh-1 36.2 | PfM18AAP inh-2 inactive | CTSL1 counter inactive
Cc1[nH]c(=S)c(C#N)c(C)c1CCC#N	PfM18AAP inh-1 38, Platelet DG rel 76 | PfM18AAP inh-2 37 | CTSL1 counter inactive
O=C1NC(=S)SC1=C1CCCC1	PfM18AAP inh-1 35.7 | PfM18AAP inh-2 inactive | CTSL1 counter inactive
C=CCn1c(Cc2ccccc2)n[nH]c1=S	PfM18AAP inh-1 34 | PfM18AAP inh-2 inactive | CTSL1 counter inactive
COc1ccc(C(=O)NCC(C)(C)CNC(=O)c2ccc(OC)cc2)cc1	none (no result: PfM18AAP inh-1)
COc1ccc(CNc2n[nH]c(NCc3ccc(OC)c(OC)c3)n2)cc1OC	PfM18AAP inh-1 47 | PfM18AAP inh-2 inactive | CTSL1 counter inactive
CC1(C)Cc2c(sc(NC(=O)COc3ccc(Cl)cc3)c2C#N)C(C)(C)N1	none
CCC(C)NC(=O)C1CCN(S(=O)(=O)c2ccc3[nH]c(=O)ccc3c2)CC1 (stereo not given)	PfM18AAP inh-1 35.8 | PfM18AAP inh-2 inactive | CTSL1 counter inactive
COc1ccc(-n2c(C)c(C(=O)O)c3cc(OC)c4ccccc4c32)cc1	none
COc1ccc(NC(=O)c2ccc3c(c2)NC(=O)CS3)cc1S(=O)(=O)Nc1ccc(Br)cc1	PfM18AAP inh-1 32 | PfM18AAP inh-2 inactive | CTSL1 counter inactive
Cc1ccc(C(C(=O)NC(C)(C)C)N(Cc2cccs2)C(=O)c2csnn2)cc1 (stereo not given)	PfM18AAP inh-1 35.1 | PfM18AAP inh-2 inactive | CTSL1 counter inactive
Cn1ncc2c(NNC(=O)c3ccc(Cl)cc3Cl)ncnc21	PfM18AAP inh-1 40.9 | PfM18AAP inh-2 inactive | CTSL1 counter inactive
CC(C)(C)c1cc(Cl)ccc1OCCn1ccnc1	none
CCOC(=O)COc1ccc(C(c2c(C)[nH][nH]c2=O)c2c(C)[nH][nH]c2=O)cc1	PfM18AAP inh-1 34 | PfM18AAP inh-2 inactive | CTSL1 counter inactive
